Article PMC6212790, “How bacterial xenogeneic silencer rok distinguishes foreign from self DNA in its resident genome”
Whole data set: some 33,000 sequences, median “e-score” near -0.038, cut for the highest 2% near 0.33. Shown is part of a subset that was picked to be rich in the highest values.

Target: T1, GST-Rok-C97-191 (Bacillus subtilis subsp. subtilis str. …, UniProt O34857 97-191)
T1 sequence: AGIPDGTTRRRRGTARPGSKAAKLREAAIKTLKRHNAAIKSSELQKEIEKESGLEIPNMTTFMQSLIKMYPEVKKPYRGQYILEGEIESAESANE
Assay: protein binding microarray; Rok is a gene silencer of Bacillus subtilis; high values mean tight binding
Conditions: protein: recombinant; tags: GST (pTH5325, pDEST15-Magic modified); dsDNA, one strand shown
Method in brief: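 Each has a 25-mer constant primer and a 35-mer variable part from a de Bruijn sequence of order 10, covering every non-palindromic 8-mer at least 32 times (palindromic 16). Preference for each 8-mer is given as a rank-based, unitless enrichment score (E-score). Its range runs from 0.5 (most favored) to −0.5 (most disfavored).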

Sequence | binding signal [E-score]
CATAGATA | 0.297
ATATATTA | 0.447
AACCCCTA | -0.0905
ACTATACA | 0.302
CCGGACCG | -0.0456
GTTAGTTA | 0.325
ACAACTAC | 0.348
CTACCCGC | -0.0513
GATAGTAC | 0.184
ATTATTTA | 0.37
ATTTATAA | 0.294
TAAAAAAA | 0.328
ACTATACG | 0.0223
CTATTCTA | 0.287
GATCTACA | 0.29
ATACAAAA | 0.276
CGTTATCC | -0.0591
ACTGTTGC | 0.119
TACTAGCA | 0.256
ACTATTCT | 0.217
GCACAAAC | -0.0175
CACAAATA | 0.243
GATGTAAA | 0.164
AATATCTA | 0.343
ATATACCG | 0.384

Sequence | binding signal [E-score]
GCCGCAAC | -0.128
CTAAACTA | 0.386
GCACTTGA | -0.0251
CTTTTATC | 0.0697
AAATATAA | 0.269
AAGATTGC | -0.0164
AAGTTTCC | 0.148
GGTTCAAC | -0.0853
ACAATGGA | -0.0232
GTGGTAGA | 0.433
AAATTTTC | 0.182
CGTTCCGA | -0.149
CAATTTAG | 0.232
AAGAGAGC | -0.136
AAGGTTGG | -0.0102
ACGACTTA | 0.051
ATGATAGG | 0.0735
GCTAGATA | 0.288
TAGACGAA | -0.0468
ATGTGCCA | -0.163
GGTTTCTA | 0.353
ATAATAAG | 0.331
ATAGTATA | 0.334
GACAACAA | -0.114
ATGACCTG | -0.0486

Sequence | binding signal [E-score]
GTACAAAC | 0.304
AACAGCGT | -0.0978
AGTATACA | 0.178
ATCCGTCC | -0.186
ACAAAACG | -0.11
ACCTAACT | 0.128
ATGTACTA | 0.376
ACCAGGCG | -0.1
GATAGACA | 0.058
GGGTAGAC | -0.0486
TATAGTGA | 0.199
CACTATAA | 0.155
AAATACCG | 0.37
CTGCGTAC | -0.112
TAGTCGCA | 0.00372
AGCACGGA | 0.0231
CATCCCTA | -0.0266
AATGTAAG | 0.112
GAATATTC | 0.339
TGGTAAAA | 0.337
GGCGGTAC | -0.0765
CTTATTTA | 0.184
ACTACGAC | 0.0766
AGCGCCCC | -0.198
CGAAAGAC | -0.0876

Sequence | binding signal [E-score]
CTCCCATC | -0.161
AATTTCTA | 0.355
TCCTAAAA | 0.103
CACCGGTA | 0.0827
CTAATATC | 0.141
GATAAGAC | 0.14
CGTAGAAC | 0.207
TGACAAAA | 0.0786
AAAATATG | 0.271
GAAAGTGC | -0.0315
CGTACTAC | 0.305
CAGTTGAC | 0.0118
AACAGAGG | -0.0648
AGGTAAAT | 0.247
TGTAAACA | 0.079
AAATTTGG | 0.0224
GTAATTGA | 0.0917
CTTTATAC | 0.227
GAGCCTAC | -0.193
ATATAATA | 0.446
GGGACAAA | -0.132
CTACATAA | 0.203
AGCTCTTA | 0.106
CTTCGAAC | -0.152
GCTACTAC | 0.264

Sequence | binding signal [E-score]
AATAAATA | 0.258
AATATAGC | 0.349
GCGTGAGA | -0.00817
ACGAATAG | 0.0145
GGAAACAA | 0.0324
GTACGTAA | 0.0489
CCGGCAAG | -0.0857
TGAGGCAA | -0.148
GACTACGA | 0.0584
AAGTATGA | 0.179
CTATATAC | 0.376
ATTATGAG | -0.00845
GTATTATA | 0.388
GTTATTAA | 0.22
AATGTAAA | 0.329
CCCGCTCC | -0.108
ATATCTTC | 0.344
CTCTACTA | 0.2
AAAACAAC | 0.116
ACCAGTAG | 0.259
ATCAGTGC | -0.0896
ACCTCGAT | 0.113
ATTATCTC | 0.0108
TATATGGA | 0.343
ATAGTACG | 0.248

Sequence | binding signal [E-score]
ATATAGAG | 0.165
TATGGAGA | 0.0429
GGTAGGTA | 0.331
AGTCCATC | -0.159
GCATAACC | 0.0668
CTAAAAAA | 0.168
ACAGGCGG | -0.187
GCTCGGTA | 0.0228
CATATGTC | 0.00539
AAATAGAG | -0.0395
CCAAACGG | -0.0693
AGTAGAAC | 0.234
CGATCTAA | -0.0333
TATCTAGA | 0.159
TACATGTA | 0.417
GGAATATA | 0.377
GTAATAGA | 0.284
ATATATTC | 0.374
ATTATCTA | 0.385
TAAACGCA | -0.0161
ATGTATAA | 0.364
CTCGCTCA | -0.0517
GAAATTGC | 0.239
AGATTCTA | 0.356
ATAGTTGG | 0.00189

Sequence | binding signal [E-score]
GATATCCA | 0.0457
GTATTTAA | 0.273
CCTTTCTA | 0.108
ATAGTTAC | 0.254
ACTACCAC | 0.383
AAACTACG | 0.387
ACATTTAC | 0.315
GAGAGTGC | -0.103
CTAATCTA | 0.348
AGCTAGGA | -0.00935
ATTTATGG | 0.174
AGTAATAC | 0.274
AGTAGTTC | 0.398
ACGTGGCG | -0.166
GAGATATC | 0.182
ATTAATAA | 0.234
ATATAGTA | 0.438
AATTACCC | 0.185
CCTTCTCC | -0.165
GAATTATC | 0.23
GAACTACC | 0.367
CTAACTAA | 0.288
